Our source for the Potency values is PubChem BioAssay (NCATS).

Records with an inconclusive call do not appear. Calls of active or inactive are those of the source. Calls come from the whole dose curve; as a rule, active = well fitted cell-killing curve with a large enough effect; inconclusive = small, poorly fitted or top-dose-only effect, or effect the other way; inactive = no such curve, though single readings can be large or run the other way.

Experiment [1] can be described thus: Quantitative High-Throughput drug screen in 47 multiple myeloma cell lines against the NCATS MIPE library collection: XG6_PLB cell viability assay (AID 1919865). Note: nearly all actives have a fitted effect of over 40% in size. Summed up:
(§1)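 qHTS format: cells plated (500/well), pin-dosed with MIPE 4.0 compounds, kept 48 h at 37 °C. Readout was CellTiter-Glo luminescence, median RLU.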

The nature of experiment [2]: Quantitative High-Throughput drug screen in 47 multiple myeloma cell lines against the NCATS MIPE library collection: XG1_PLB cell viability assay (AID 1919866). Note: nearly all actives have a fitted effect of over 35% in size. An outline of the steps:
as §1

Experiment [3] is described as follows: Quantitative High-Throughput drug screen in 47 multiple myeloma cell lines against the NCATS MIPE library collection: VP6_DJ cell viability assay (AID 1919867). Note: nearly all actives have a fitted effect of over 40% in size. An outline of the steps:
as §1

The nature of experiment [4]: Quantitative High-Throughput drug screen in 47 multiple myeloma cell lines against the NCATS MIPE library collection: PE2_PLB cell viability assay (AID 1919869). Note: nearly all actives have a fitted effect of over 35% in size. Summed up: as §1
The nature of experiment [5]: Quantitative High-Throughput drug screen in 47 multiple myeloma cell lines against the NCATS MIPE library collection: PCM6_Riken cell viability assay (AID 1919870). Note: nearly all actives have a fitted effect of over 30% in size. An outline of the steps: as §1
Experiment [6] in a line: Quantitative High-Throughput drug screen in 47 multiple myeloma cell lines against the NCATS MIPE library collection: RPMI8226_ATCC cell viability assay (AID 1919871). Note: nearly all actives have a fitted effect of over 30% in size. An outline of the steps: as §1
Experiment [7] is described as follows: Quantitative High-Throughput drug screen in 47 multiple myeloma cell lines against the NCATS MIPE library collection: KMS11_JCRBsus cell viability assay (AID 1919873). Note: nearly all actives have a fitted effect of over 50% in size. Summed up:
as §1

Experiment [8] in a line: Quantitative High-Throughput drug screen in 47 multiple myeloma cell lines against the NCATS MIPE library collection: KMS28BM_JCRB cell viability assay (AID 1919874). Note: nearly all actives have a fitted effect of over 35% in size. An outline of the steps: as §1
Experiment [9] in a line: Quantitative High-Throughput drug screen in 47 multiple myeloma cell lines against the NCATS MIPE library collection: UTMC2_PLB cell viability assay (AID 1919868). Note: nearly all actives have a fitted effect of over 55% in size. As to conditions: CellTiter-Glo ATP luminescence, 48 h; viability (% of DMSO control): at 45.8 µM (top of the series). An outline of the steps:
as §1

The nature of experiment [10]: Quantitative High-Throughput drug screen in 47 multiple myeloma cell lines against the NCATS MIPE library collection: OPM2_DSMZ cell viability assay (AID 1919872). Note: nearly all actives have a fitted effect of over 30% in size. Summed up: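 Primary qHTS used for cherry-picking: cells at 500/well, library compounds for 48 h (37C, 5% CO2), luminescent ATP assay.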
Potency is the fitted concentration of half-maximal effect.

As for `N#C[C@H](O[C@@H]1O[C@H](CO[C@@H]2O[C@H](CO)[C@H](O)[C@H](O)[C@H]2O)[C@H](O)[C@H](O)[C@H]1O)c1ccccc1`, the Potency in experiment [1] is 18700 nM (active); in [2] it was 23500 nM (active); in experiment [3], 18700 nM (active); in [4], 18700 nM (active); in [5] it was 18700 nM (active); in [6], 23500 nM (active). The Potency was 7430 nM (active) in experiment [7] and 18700 nM (active) in experiment [8].

Regarding `NC1CC1c1ccccc1` (stereo unspecified), the Potency entry in experiment [1], in experiment [2], in experiment [9], in experiment [4], in experiment [5] and in experiment [6] was “inactive” throughout. The Potency entry in [10], in experiment [7] and in experiment [8] was “inactive” each time.

`CC1=C(O)C(=O)C=C2C1=CC=C1[C@@]2(C)CC[C@@]2(C)[C@@H]3C[C@](C)(C(=O)O)CC[C@]3(C)CC[C@]12C`: the Potency in experiment [1] is 743 nM (active); in experiment [2], 590 nM (active); in experiment [3], 935 nM (active); in experiment [9], 1480 nM (active); in [4], 743 nM (active); in [5] it was 743 nM (active). Moreover, the Potency was 1180 nM (active) in experiment [6], 833 nM (active) in experiment [10], 935 nM (active) in experiment [7] and 833 nM (active) in [8].

As for `CC(N[C@H]1C[C@H]1c1ccccc1)c1ccc2c(c1)OCCO2` (stereo partly specified), the Potency entry in experiment [1], in [2], in experiment [4], in experiment [6], in [10] and in experiment [7] was “inactive” throughout. The Potency entry in experiment [8] is “inactive”.

In the case of `CCNC(=O)CC1N=C(c2ccc(Cl)cc2)c2cc(OC)ccc2-n2c(C)nnc21` (stereo unspecified), the Potency in [1] was 4690 nM (active); in [2], 5900 nM (active); in experiment [3] it was 16600 nM (active); in experiment [5], 23500 nM (active); in experiment [6], 4690 nM (active); in experiment [10], 16600 nM (active). The Potency in experiment [7] and in experiment [8] was 18700 nM (active) each time.

On to `c1cc2c(cc1[C@H]1OC[C@H]3[C@H]1CO[C@H]3c1ccc3c(c1)OCO3)OCO2`, for which, in [1], the Potency was 26400 nM (active). The Potency entry in experiment [2], in experiment [3], in experiment [5], in [6], in experiment [10] and in experiment [7] was “inactive” throughout. In [8], the Potency result was “inactive”.

On to `CC(=O)OCC1=C(C(=O)O)N2C(=O)[C@@H](N)[C@@H]2SC1`, for which the Potency result in experiment [1], in experiment [2], in [3], in experiment [9], in [4] and in [5] was “inactive” in each case. The Potency entry in [10], in experiment [7] and in experiment [8] was “inactive” each time.

Regarding `CC(=Cc1csc(C)n1)[C@@H]1C[C@H]2O[C@@H]2CCC[C@H](C)[C@@H](O)[C@@H](C)C(=O)C(C)(C)[C@@H](O)CC(=O)O1`, the Potency result in [1], in [3], in experiment [4], in [5], in experiment [6] and in experiment [10] was “inactive” each time. Besides, the Potency result in [7] and in experiment [8] was “inactive” each time.

For the compound `Cc1[nH]nc2ccc(-c3cncc(OC[C@@H](N)Cc4c[nH]c5ccccc45)c3)cc12`, the Potency in experiment [1] was 418 nM (active); in experiment [2] it was 235 nM (active); in [3], 296 nM (active); in experiment [9], 372 nM (active); in experiment [4], 935 nM (active); in experiment [5] it was 264 nM (active). Moreover, the Potency in [6] is 3320 nM (active); in [10] it was 14800 nM (active); in experiment [7], 372 nM (active); in experiment [8] it was 296 nM (active).

Turning to `CN1[C@H]2CC(O)C[C@H]1[C@H]1O[C@H]12` (stereo partly specified), the Potency in [1] is 7430 nM (active); in [2], 9350 nM (active); in experiment [3], 9350 nM (active); in experiment [4], 20900 nM (active); in [5], 11800 nM (active); in experiment [6] it was 18700 nM (active). Besides, in experiment [10], the Potency is 23500 nM (active).

Turning to `CC[C@@]1(O)C(=O)OCc2c1cc1n(c2=O)Cc2cc3ccccc3nc2-1`, the Potency in experiment [1] is 14.8 nM (active); in [2] it was 33.2 nM (active); in experiment [3], 166 nM (active); in experiment [9], 16.6 nM (active); in experiment [4], 209 nM (active); in [5] it was 372 nM (active). Further, the Potency in [6] was 743 nM (active); in experiment [10], 743 nM (active); in [7] it was 418 nM (active); in experiment [8] it was 105 nM (active).

As for `COC[C@H]1OC(=O)c2coc3c2[C@@]1(C)C1=C(C3=O)[C@@H]2CC[C@H](O)[C@@]2(C)C[C@@H]1OC(C)=O`, the Potency in experiment [1] is 4180 nM (active); in experiment [2], 2090 nM (active); in experiment [3], 1870 nM (active); in [9], 296 nM (active); in [4], 743 nM (active); in experiment [5], 3720 nM (active). Besides, the Potency in experiment [6] was 2960 nM (active); in [10], 1870 nM (active); in experiment [7], 1660 nM (active); in experiment [8] it was 9350 nM (active).

On to `CC(C)N[C@@H]1CCn2c(=O)[nH]c3cccc(c32)[C@@H]1O`, for which the Potency in experiment [1] was 2350 nM (active); in [2], 3320 nM (active); in [9] it was 10500 nM (active); in [4], 4180 nM (active); in experiment [5], 5260 nM (active).

Take `CC(=O)O[C@@]12CO[C@H]1C[C@H](O)[C@@]1(C)C(=O)[C@H](O)C3=C(C)[C@@H](O)C[C@@](O)([C@@H](OC(=O)c4ccccc4)[C@@H]21)C3(C)C`: the Potency in experiment [1] was 418 nM (active); in experiment [2], 526 nM (active); in experiment [3] it was 935 nM (active); in [5], 3320 nM (active); in [6] it was 2960 nM (active); in [10] it was 9350 nM (active). Moreover, the Potency in experiment [7] is 2350 nM (active).
